# Bioassay records from PubChem.
# Dicer processing: human Dicer pre-microRNA cleavage inhibition; cat-ELCCA pre-miR-21 Dicer processing, chemiluminescence; active compounds read high; z-score at 25 µM; actives 6% (n = 47,000); AID 1347074; in the data active = z-score above about 3, passing the limit was not always enough;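 also: plate controls were vehicle for no effect and no enzyme for full effect; higher signal means more uncleaved substrate so more Dicer inhibition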
# Target sequence (Q9UPY3 whole entry, looked up): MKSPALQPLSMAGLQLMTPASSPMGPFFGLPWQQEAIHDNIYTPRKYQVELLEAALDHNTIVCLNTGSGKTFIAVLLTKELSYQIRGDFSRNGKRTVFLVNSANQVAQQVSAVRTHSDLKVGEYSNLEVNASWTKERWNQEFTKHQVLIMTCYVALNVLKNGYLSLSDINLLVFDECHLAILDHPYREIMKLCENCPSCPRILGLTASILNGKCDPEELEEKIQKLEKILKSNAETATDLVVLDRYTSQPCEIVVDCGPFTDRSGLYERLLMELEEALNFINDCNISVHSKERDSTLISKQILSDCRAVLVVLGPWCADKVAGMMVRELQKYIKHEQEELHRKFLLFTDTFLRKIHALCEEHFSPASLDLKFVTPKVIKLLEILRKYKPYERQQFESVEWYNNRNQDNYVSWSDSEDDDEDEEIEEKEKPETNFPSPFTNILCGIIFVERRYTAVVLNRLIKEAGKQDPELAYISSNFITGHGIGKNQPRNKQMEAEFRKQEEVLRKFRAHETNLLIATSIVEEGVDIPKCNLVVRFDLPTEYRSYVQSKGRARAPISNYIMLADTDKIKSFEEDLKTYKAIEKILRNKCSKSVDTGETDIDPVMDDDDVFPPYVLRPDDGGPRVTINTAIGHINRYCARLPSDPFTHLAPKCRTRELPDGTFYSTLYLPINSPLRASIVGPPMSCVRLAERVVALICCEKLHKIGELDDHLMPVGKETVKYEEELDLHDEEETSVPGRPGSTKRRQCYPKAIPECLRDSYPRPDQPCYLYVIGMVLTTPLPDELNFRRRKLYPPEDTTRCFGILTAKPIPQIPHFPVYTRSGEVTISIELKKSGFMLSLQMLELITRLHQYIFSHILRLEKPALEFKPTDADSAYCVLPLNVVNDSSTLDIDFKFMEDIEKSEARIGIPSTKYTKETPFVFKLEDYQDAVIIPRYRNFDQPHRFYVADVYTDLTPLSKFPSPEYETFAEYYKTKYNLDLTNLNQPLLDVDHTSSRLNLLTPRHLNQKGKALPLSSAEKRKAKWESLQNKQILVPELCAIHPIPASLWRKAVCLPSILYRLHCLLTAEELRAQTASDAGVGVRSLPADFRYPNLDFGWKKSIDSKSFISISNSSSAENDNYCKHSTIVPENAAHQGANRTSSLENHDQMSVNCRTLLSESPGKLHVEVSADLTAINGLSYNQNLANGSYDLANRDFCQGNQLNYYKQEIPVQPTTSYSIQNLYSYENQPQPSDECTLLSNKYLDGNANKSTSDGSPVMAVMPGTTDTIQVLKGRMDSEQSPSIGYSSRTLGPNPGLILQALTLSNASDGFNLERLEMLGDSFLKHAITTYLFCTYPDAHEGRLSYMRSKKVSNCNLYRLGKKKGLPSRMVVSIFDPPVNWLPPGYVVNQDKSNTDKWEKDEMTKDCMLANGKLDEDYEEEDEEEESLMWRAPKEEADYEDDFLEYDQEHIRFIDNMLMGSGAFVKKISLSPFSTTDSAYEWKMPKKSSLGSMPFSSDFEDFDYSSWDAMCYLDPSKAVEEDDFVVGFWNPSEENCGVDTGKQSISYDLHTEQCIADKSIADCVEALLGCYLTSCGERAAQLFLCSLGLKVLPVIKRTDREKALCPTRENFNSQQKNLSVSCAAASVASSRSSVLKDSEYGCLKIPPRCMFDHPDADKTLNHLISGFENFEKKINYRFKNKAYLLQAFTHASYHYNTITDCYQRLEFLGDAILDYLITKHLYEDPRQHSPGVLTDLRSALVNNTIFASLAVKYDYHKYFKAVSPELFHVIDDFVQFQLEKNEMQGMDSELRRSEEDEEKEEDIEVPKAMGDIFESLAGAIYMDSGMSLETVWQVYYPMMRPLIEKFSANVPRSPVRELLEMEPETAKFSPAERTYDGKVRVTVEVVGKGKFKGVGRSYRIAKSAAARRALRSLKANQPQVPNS
# Numbers without * were called inactive. This excerpt belongs to a sample that is enriched for hits.
SMILES,Dicer processing
CCOc1ccsc1-c1nnc(-c2ccc(Cl)cc2)o1,0.18
CCOC(=O)C1=C(C)Nc2nc3ccccc3n2C1c1ccc(O)c(OCC)c1 (configuration not stated),0.82
CCCOC(=O)C1=C(C)NC2=C(C(=O)CC(C)(C)C2)C1c1ccc(O)cc1 (configuration not stated),3.81*
CCc1ccc(CC)c(S(=O)(=O)Nc2ccc3oc(=O)sc3c2)c1,7.82*
Oc1ccc(F)cc1-c1ccnc2cc(-c3ccc(Cl)cc3)nn12,4.04*
CCN(CC)CCCNc1ncnc2ccccc12,-0.08
Cc1ccc(C2Oc3ccccc3C3CC(c4ccncc4)=NN32)cc1 (configuration not stated),-0.49
Cc1ccc2nc(SCc3nc(-c4ccccc4C)no3)[nH]c2c1,3.02*
Cc1onc(-c2c(Cl)cccc2Cl)c1C(=O)O/N=C(\N)CN1CCSCC1,0.93
O=S1(=O)CC2SC(=S)N(c3cccc(O)c3)C2C1 (configuration not stated),0.2
CCOC(=O)c1oc2nc(-c3ccccc3)cc(-c3ccccc3)c2c1N,-2.33
Cc1cnc(NC(=O)c2c(F)cccc2Cl)c(Br)c1,2.55
CC(C)NC(=O)Nc1ccc(OCc2ncc(C(F)(F)F)cc2Cl)cc1,-1.7
CC1(C)OC(=O)C(C2C3CC4CC(C3)CC2C4)C(=O)O1 (configuration not stated),0.81
O=S(=O)(CCc1nc2ccccc2[nH]1)CCc1nc2ccccc2[nH]1,0.33
O=C(O)C1CSC(c2ccc(Cl)cc2)N1 (configuration not stated),-0.42
COCCN1C(=O)c2oc3ccccc3c(=O)c2C1c1ccc(SC)cc1 (configuration not stated),-0.56
c1ccc(C2Oc3ccccc3C3CC(c4cccs4)=NN32)nc1 (configuration not stated),1.46
CCOC(=O)/C(C#N)=C/c1cc(OC)cc(OC)c1,1.6
COc1ccccc1NC(=O)CN1c2cccc3cccc(c23)S1(=O)=O,0.06
Cc1cc([N+](=O)[O-])nn1CC(=O)Nc1ccccn1,-0.84
COC(=O)c1cc(NC(=O)c2ccc([N+](=O)[O-])o2)cc(C(=O)OC)c1,1.49
CC(C)(C)NC(=S)Nc1c(Cl)cc(Cl)cc1Cl,-0.67
Cc1cc(NC2=CC(=O)CC(C)(C)C2)n[nH]1,0.96
O=C(Nc1ccc(-c2nc3cc(Cl)ccc3o2)cc1)c1ccc([N+](=O)[O-])o1,1.21
SMILES,Dicer processing
O=C1CC(N2CCN(c3ccccc3)CC2)C=C1Nc1ccc(Cl)cc1 (configuration not stated),1.86
COC(=O)c1scc(Br)c1OC(=O)c1ccc(Cl)cc1Cl,-0.74
CN1c2ccsc2C(=O)/C(=C\Nc2ncccn2)S1(=O)=O,-0.34
N#Cc1ccc(CSc2ccccc2NC2OC(=O)c3ccccc32)cc1 (configuration not stated),3.21
Cc1ccc(-c2nc(NC(=O)c3c(F)cccc3F)sc2C)cc1Cl,1.3
Cc1c(NC(=O)COC(=O)CN2C(=O)C(=O)c3ccccc32)c(=O)n(-c2ccccc2)n1C,3.78*
CN(C)/N=C(\NO)c1c(Cl)cccc1Cl,0.06
NC(=O)C1CCN(C(=O)CN(CC(=O)N2CCC(C(N)=O)CC2)Cc2ccco2)CC1,0.68
CCCC(=O)N(c1ccc2oc(=O)sc2c1)S(=O)(=O)c1ccc(Cl)cc1,2.07
CS(=O)(=NC(=O)c1ccc(C(F)(F)F)cc1)c1ccccc1 (configuration not stated),18.5
O=C(CN1C(=O)/C(=C\c2ccc(OCc3ccccc3)cc2)N=C1c1ccccc1)c1cccs1,-1.85
O=C(Cc1cccs1)N1c2ccccc2Sc2ccccc21,0.57
N#Cc1c(=O)c2ccccc2n2ccccc12,-1.79
Cc1nnc(SCC(=O)c2c[nH]c3ccccc23)n1-c1ccccc1,4.31*
c1ccc2[nH]c(CCCc3nc4ccccc4s3)nc2c1,1.72
c1cc2c3c(cccc3c1)-c1nc3ccccc3nc1-2,-0.43
Cc1cc(S(=O)(=O)Cc2ccc(N)cc2)c(C)cc1Cl,-0.4
COc1ccc(-c2nc3cc(OC)c(OC)cc3c(=O)o2)cc1,2.05
S=C(Nc1cc(-c2cccs2)[nH]n1)Nc1ccccc1Cl,0.94
O=C(O)c1cc(Cl)ccc1S(=O)c1ccccc1CO (configuration not stated),-0.67
CC(=O)N1N=C(c2ccc(Br)cc2)OC1c1ccc(F)cc1 (configuration not stated),3.17*
CC1CCC(N2CCN(C(=O)c3ccco3)CC2)CC1 (configuration not stated),0.07
CC(=O)C(C)(C)OC(=O)NCc1ccccn1,-0.61
COc1ccccc1C1CC(=O)C2=C(C1)NC(C)=C(C(=O)OC1CCCC1)C2c1ccsc1 (configuration not stated),-0.04
CCc1ccn2cc(-c3ccc(C)cc3)nc2c1,1.58
SMILES,Dicer processing
CC1(C)CC(=O)C2=C(C1)Nc1ccccc1NC2c1ccc([N+](=O)[O-])o1 (configuration not stated),-0.3
Cc1ccc(Sc2nc(-c3cccs3)ns2)cc1,-0.79
COC(=O)c1cc(/C=N/NC(=S)NC(C)(C)C)cn1C,1.26
O=C(O)CCCNc1nc(Cl)nc(N2CCCCC2)n1,5.65*
CCCCOCC1CC2(CC(C)(c3csc(N)n3)OC2=O)C(=O)O1 (configuration not stated),-0.37
CC(C)c1nnc(NC(=O)CSc2nnc3c(n2)[nH]c2ccccc23)s1,0.41
CN(CCc1ccccn1)Cc1cccc(F)c1,3.47*
O=C(O)CCC(Nc1ncnc2ccccc12)C(=O)O (configuration not stated),1.33
N#Cc1c(Cl)cccc1Oc1ccc(S(=O)(=O)Nc2ccccc2C(=O)NCC2CC2)cc1,0.88
COc1cccc(Oc2ccc(NC(=O)c3cc4cc(Br)ccc4o3)cn2)c1,3.07*
Cc1sc2ncn(Cc3c(F)cccc3Cl)c(=O)c2c1C,-0.03
O=C(O)c1nc(-c2ccccc2)n(-c2ccccc2)n1,5.39*
Cc1cccc(NCN2C(=O)c3ccccc3C2=O)c1C,5.1
COc1ccc(C2Nc3ccc(Br)cc3C(c3ccccc3)N2CC(=O)O)cc1 (configuration not stated),0.57
CCCC(=O)Oc1ccc2c(=O)c(-c3ccc(OC)c(OC)c3)c(C(F)(F)F)oc2c1,0.89
CN(C)CCN1C(=O)C(=O)/C(=C(/O)c2ccccc2)C1c1ccc(Br)cc1 (configuration not stated),0.89
O=C1NC(c2ccc(OCc3ccccc3)cc2)Nc2sc3c(c21)CCCC3 (configuration not stated),3.59*
Fc1ccc(NCc2cccnc2)cc1,3.2*
Cc1cc(C)cc(NC(=O)/C=C/C(=O)O)c1,7.12*
Nc1nnc(SCC(=O)n2c3c(c4ccccc42)CCCC3)s1,-0.12
O=C(Nc1cccc(F)c1)N1CCN(c2ncccn2)CC1,1.79
Cc1ccc(Sc2ncccc2-n2c(C)ccc2C)cc1,-1.25
COC(=O)CSc1nc2sc3c(c2c(=O)n1-c1ccc(OC)cc1)CCCC3,24.1
Cc1cc2n(n1)C(c1ccccc1F)Nc1c(C)cccc1-2 (configuration not stated),0.62
N#CC1=C(C(N)=O)N=C(c2ccccc2)C(c2ccccc2)N1 (configuration not stated),0.55
SMILES,Dicer processing
Cc1nc2ccc([N+](=O)[O-])cc2nc1C,-0.66
Cc1cc(Cl)ccc1OCC(=O)Nc1sc2c(c1C(N)=O)CCC2,0.06
Cc1cccc(C)c1NC(=O)C(C)N (configuration not stated),0.84
COc1ccc(C2C/C(=N/O)C(C)C(c3ccc(OC)cc3)N2)cc1 (configuration not stated),1.45
CC(=O)Oc1ccc2c(c1)C(C)=CC(C)(C)N2C(C)=O,1.11
CC(C)CC(NC(=O)c1ccco1)C(=O)O (configuration not stated),5.17*
CCOC(=O)C1=CS/C(=C2/C(=S)C(C)(C)Nc3c(OCC)cccc32)S1,3.67*
